The panel holds about 79,000 compounds, 15% with a hit somewhere; the sample as a whole holds those more often. Unmarked numbers belong to inactive results. Activity calls are given as the source filed them. No stated cut-off is given here; in the data, active means growth inhibition above about 70%; inactive means the rest.
Columns and labels:
[1] = NCI Yeast Anticancer Drug Screen. Data for the rad50 strain (AID 155);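 further: 0% = growth of vehicle-only cultures of the same strain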; details: S. cerevisiae rad50 strain growth inhibition; at 50.0 µM; stronger effect = higher value
In short: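 A DNA repair-deficient yeast mutant serves as the test organism; compound-induced growth inhibition is calculated against vehicle-treated cells.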

[2] = NCI Yeast Anticancer Drug Screen. Data for the mec2-1 strain (AID 157); details: S. cerevisiae mec2-1 strain, at 50.0 µM, stronger effect = higher value
In short: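 Test agents were screened against the mec2-1 yeast strain, with defined DNA repair or cell cycle alteration. Growth was scored as inhibition against vehicle-only controls.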

[3] = NCI Yeast Anticancer Drug Screen. Data for the sgs1 mgt1 strain (AID 161);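 further: 0% = growth of cultures given vehicle only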; details: S. cerevisiae sgs1 mgt1 strain, at 50.0 µM, stronger effect = higher value
In short: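 Mutant yeast exposed to compound; growth scored against vehicle-only wells.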

[4] = NCI Yeast Anticancer Drug Screen. Data for the cln2 rad14 strain (AID 165);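 further: 0% = growth equal to vehicle treated cultures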; details: S. cerevisiae cln2 rad14 strain, at 50.0 µM, stronger effect = higher value
In short: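 Growth of compound-exposed yeast (cln2 rad14 genotype) measured and expressed as inhibition relative to vehicle.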

[5] = NCI Yeast Anticancer Drug Screen. Data for the bub3 strain (AID 167); details: S. cerevisiae bub3 mutant strain, at 50.0 µM, stronger effect = higher value
In short: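 Inhibition values come from growth of compound-treated mutant yeast normalised to vehicle-treated controls.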

[6] = NCI Yeast Anticancer Drug Screen. Data for the mlh1 rad18 strain (AID 175); details: S. cerevisiae mlh1 rad18 strain growth inhibition; at 50.0 µM; stronger effect = higher value
In short: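 In this whole-cell yeast screen, a strain with altered DNA damage repair is challenged with compound, and its growth is measured against matched vehicle-treated controls.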

| Structure (SMILES) | growth inhibition [1] | growth inhibition [2] | growth inhibition [3] | growth inhibition [4] | growth inhibition [5] | growth inhibition [6] |
| --- | --- | --- | --- | --- | --- | --- |
| C(=C(c1ccccc1)c1ccccc1)N1CCOCC1 | -2.3% | -5.5% | 4.7% | -52% | -20.1% | 1.2% |
| CNC(=S)Nc1ccccc1 | -21.3% | -33.8% | 3.55% | -8.15% | -5.35% | 18.8% |
| COc1cccc(NC(=O)Nc2ccccc2Cl)c1 | -13.2% | 8.1% | -3.25% | -19.2% | -1.3% | -32.6% |
| CC(C)=CC(=O)C/C(=N\NC(N)=S)C(=O)Nc1ccc(Cl)cc1 | -7.4% | -27.5% | 5.55% | 9.45% | 5.1% | -1.3% |
| COC(=O)N/N=C(/CC1(O)C(=O)Nc2ccc([N+](=O)[O-])cc21)c1ccccc1 (configuration not stated) | 48.3% | 34.2% | 36.5% | -3.2% | 0.35% | 40.8% |
| Cc1ccc(CN2CCCCC2)o1 | 16.6% | 3.2% | 0.2% | 1.1% | 2.05% | 7.5% |
| O=C1CCN2CCC(=O)c3c2c(cc2ccccc32)N1 | 6.25% | -15.8% | -4.45% | 10.3% | -12.7% | -12.6% |
| CCN(CC)CCCC(C)NC(=O)c1ccc2c(c1O)C(=O)c1ccccc1C2=O (configuration not stated) | 64% | -7.75% | 65.6% | 58.5% | 30.1% | 84.6% (active) |
| CC(=O)NC(c1ccccc1)c1c(O)ccc2ccccc12 (configuration not stated) | 26.6% | -2.8% | 10.8% | -33.2% | -2.5% | -5.25% |
| Cc1ccc(S(=O)(=O)N/N=C2/CC3CCC2C3)cc1 (configuration not stated) | 5% | 1.3% | -19.7% | -9.4% | 17.3% | -15.3% |
| CCCCC(CC)C(C(C)=O)N(C)C (configuration not stated) | 33.1% | -9.45% | 13.1% | 8.65% | 4.45% | 4.75% |
| COc1cccc2c1[C@]1(O)C(O)CCCC21 (some centres not stated) | -43.6% | -6.6% | -60.6% | 5.95% | -31.9% | -35.7% |
| Cc1ccccc1C(=O)OC1CCCC1 | 13.1% | -1.45% | 2.95% | -19.4% | 8.1% | 0.5% |
| CC(=O)Nc1ccc(/C=N/NC(=O)/C=C/c2ccccc2)cc1 | -7.15% | 3.25% | 6.25% | -5% | -1% | 2.15% |
| O=S(=O)(NCCNS(=O)(=O)c1ccccc1)c1ccccc1 | -10.4% | -13.8% | 10.5% | -44.5% | 1.55% | 4% |
| NC(=O)NC(Cc1ccccc1)(C(=O)O)c1ccccc1 (configuration not stated) | 6.55% | 6.15% | 35.9% | -0.75% | 24.4% | 20.4% |
| CC1=CC(=O)Nc2ccccc2S1 | 43.2% | 29.2% | 59.2% | 17% | 56% | 23.6% |
| O=C(NCCc1ccccc1Br)c1ccccc1 | 8.25% | -26.6% | -5.95% | 18.8% | 28.7% | -6.35% |
| Cc1ccc(NC(=O)CCC(=O)O)cc1Cl | -19.9% | -15.9% | -4.25% | -27.2% | -10.9% | -16.2% |
| Cc1nnc(Nc2ccc(Cl)c(Cl)c2)s1 | -6.95% | -20% | 26.8% | 12.3% | 11.3% | 4.75% |
| Oc1ccc(Cl)cc1N1CCOCC1 | 9.55% | 24.1% | 13.4% | -15.2% | -19.6% | -15% |

| Structure (SMILES) | growth inhibition [1] | growth inhibition [2] | growth inhibition [3] | growth inhibition [4] | growth inhibition [5] | growth inhibition [6] |
| --- | --- | --- | --- | --- | --- | --- |
| O=C1NC(=Nc2ccccc2Cl)SC1C(=O)Nc1ccc([N+](=O)[O-])cc1[N+](=O)[O-] (configuration not stated) | 8.1% | 7.85% | -34.4% | -28.6% | 7.6% | -12.1% |
| O=C(CCCCC(=O)OC1CCCCC1)OC1CCCCC1 | -4.95% | 3.65% | -6.45% | -60.3% | -1.05% | 10.8% |
| Cc1nc2ccccc2o1 | 19.9% | 39.5% | 13.1% | 14.9% | -1.6% | -10.4% |
| O=C1C(Cl)=C(Cl)C(=O)N1c1ccccc1Cl | 42.5% | 23.6% | 36.5% | 43.9% | 34.7% | 55.5% |
| CN(C)CCSC(CO)c1ccccc1 (configuration not stated) | -12.7% | -13.4% | 2.85% | 9.2% | -1.15% | -6.5% |
| NNC(=O)CC(O)C(=O)NN (configuration not stated) | -4.7% | -0.8% | -1.85% | 11.4% | -1.75% | 4.75% |
| Cc1ccc(NC(=O)/C=C/c2ccccc2)cc1 | -2.85% | -8.1% | -3.15% | -3.95% | 10.2% | 10.9% |
| COc1cc(=O)n(-c2ccccc2)nc1C#N | 2.25% | -0.7% | 1.35% | -46.1% | 8.85% | -1.2% |
| Cc1cc2ccccc2nc1-c1ccncc1 | 3.45% | -3.15% | -7.35% | -44.6% | -6.75% | 1.2% |
| CCN1CCCCC(=N\O)/C(=N/O)CCCC1 | -12.8% | -12.2% | -20.1% | -4.2% | -51.6% | -11.8% |
| O=C(NC1CCCCC1NC(c1ccccc1)(c1ccccc1)c1ccccc1)C(=O)NC1CCCCC1NC(c1ccccc1)(c1ccccc1)c1ccccc1 (configuration not stated) | -33.9% | -22.4% | -13.7% | 12.1% | -10.1% | -2.35% |
| CCOC(=O)C(N=Nc1ccc(S(N)(=O)=O)cc1)C(C)=O (configuration not stated) | -0.9% | -15.1% | -12.7% | -4.25% | -13.2% | 16.1% |
| Nc1c(N2CCCCC2)c(=O)nc2[nH]/c(=C\c3ccco3)c(=O)n12 | 5.45% | -26.1% | 10.9% | -21.4% | 8.8% | -7.6% |
| CC12CCCC3(CC(=O)C(C)(C)C3C(=O)C1)C2 (configuration not stated) | -13.9% | -16.1% | -18.4% | 10.2% | 9.6% | 6.2% |
| O=C1CCCC(C(Sc2ccccc2)(Sc2ccccc2)Sc2ccccc2)C1 (configuration not stated) | 62.2% | 5.1% | 65.2% | 37.6% | 21.9% | 81.3% (active) |
| NC(=S)NNc1ccccc1 | 0.2% | -5.8% | -0.05% | -6.7% | -2.6% | -5.3% |
| O=C1C=CC(=NN=c2c3ccccc3oc3ccccc23)C=C1 | -11.3% | -3.35% | 4% | -20.9% | 12.7% | 0.1% |
| O=[N+]([O-])c1ccccc1S(=O)(=O)c1cc(Cl)cc2c1NCCC2 | 16.8% | 0.15% | 26.8% | 9.15% | 38.8% | 30.9% |
| CC(=O)Nc1cc(N)ccc1C | 7.15% | 4.45% | 1.65% | -18.2% | 10.6% | -14.3% |
| Cc1c(O)cc(O)c(C=O)c1C | 6.05% | -4.2% | 16.1% | 4.5% | -2.45% | 3.1% |
| CC(=O)c1c[nH]cc1CO | -1.7% | 7.8% | 8.85% | 11.3% | 11.6% | -7.75% |
